The campaign covered roughly 6,900 compounds. Fewer than 10 were called active. Calls follow the shape of the dose curve; as a rule, active = well fitted curve in the direction sought with a large enough effect; inconclusive = small, poorly fitted or top-dose-only effect, or another doubt; inactive = no such curve, though single readings can be large or run the other way. The list is a sample of the results.
What follows are compounds tested against Metallo-beta-lactamase type 2 (Klebsiella pneumoniae) (UniProt C7C422) (assay: qHTS to identify inhibitors of the New Delhi Metallo-beta-lactamase (NDM): primary screen against the NCATS Gemini Collection). Conditions: NDM-1 enzyme, meropenem hydrolysis, absorbance 300 nm; series mostly up to 38.4 µM; activity % (negative = inhibition): at the top concentration.
Sequence of Metallo-beta-lactamase type 2 (Klebsiella pneumoniae) (C7C422 whole entry, looked up): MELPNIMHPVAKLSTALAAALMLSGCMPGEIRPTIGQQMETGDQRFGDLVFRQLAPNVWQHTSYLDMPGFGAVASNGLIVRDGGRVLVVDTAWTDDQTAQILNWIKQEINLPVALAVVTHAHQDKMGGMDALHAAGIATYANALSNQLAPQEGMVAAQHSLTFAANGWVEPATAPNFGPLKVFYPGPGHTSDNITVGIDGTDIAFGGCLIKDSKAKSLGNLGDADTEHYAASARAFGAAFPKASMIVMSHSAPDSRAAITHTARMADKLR
From the text: Assay Submitter (PI): James Inglese Ph.D., Patricia Dranchak Ph.D., Mahesh Aitha Ph.D. Assay Development and Screening Technology Laboratory (ADST) National Center for Advancing Translational Sciences (NCATS), Rockville, MD National Institute of Health (NIH), Bethesda, Maryland The metallo-beta-lactamases (MBL) are a main antibiotic resistance mechanism evolved by bacteria. There is an urgent clinical need for MBL inhibitors to mitigate this growing threat. To support a machine-based learning study, qHTS has been used to experimentally test inhibitors identified by prediction tools.
PROTOCOL TABLE (as described by Inglese et al., 2007) SEQUENCE No. (e.g., 1, 2, 3, etc.); […] (e.g., enzyme, Incubation, Reagent, etc.); VALUE; DESCRIPTION 1; NDM-1; 4 uL of 3 nM enzyme [2 nM final] in 50 mM HEPES (pH 7.0), 1 uM […], 0.01% Tween20; Use BioRaptr to dispense into Aurora black, clear bottom low base 1536-well plates 2; Compounds; 23 nL; Use Pin Tool (Wako) to transfer DMSO control and library compounds in DMSO 3; Incubate; >30 min 4; Reagent; 2 uL of 150 uM meropenem [50 uM final] 5; Incubate; 30 min. 6; Detector; Absorbance at 300 nm (bandwidth = 5 nm, 25 flashes/well) on Tecan Infinity NOTES (numbers refer to sequence above) 1; Column 1 of each plate received assay buffer without enzyme and columns 2-48 received enzyme for a final assay concentration of 2 nM. 2; Control plate contained DMSO in columns 1, 2, 3, and 4. 3; Compound interaction with enzyme. 4; Meropenem substrate was prepared in the same assay buffer as step 1 for a final assay concentration of 50 uM and added to all wells across the assay plates. 5; Substrate interaction with enzyme, plateau phase of kinetics. 6; Default reader settings were applied for absorbance read at 300 nm, bandwidth = 5 nm, 25 flashes/well. References: Inglese J, Shamu CE, Guy RK. 2007. Reporting data from high-throughput screening of small-molecule libraries. Nat Chem Biol. doi:10.1038/nchembio0807-438 Yasgar A, Shinn P, Jadhav A, Auld D, Michael S, Zheng W, Austin CP, Inglese J, Simeonov A. 2008. Compound Management for Quantitative High-Throughput Screening. J Lab Autom 13:79 - 89. doi:10.1016/j.jala.2007.12.004
Also: % of control where 0% means no effect.

Activity % (negative = inhibition), inactive:
COc1ccc2c(c1)c(CN1C[C@@H](CO)[C@H](c3nc(C)no3)C1)cn2C 23.1%, Nc1nc(CCC(=O)N[C@@H]2COCC[C@H]2Oc2ccc(CO)cc2)cs1 -3.81%, Cc1cccc2c1O[C@H]1[C@H](CO)CN([S+](=O)([O-])c3cccs3)[C@@H]21 4.48%, Cc1cccc(C(=O)N2CC[C@H]3C(=O)NCCCCCCN(Cc4ccncc4)[C@@H]3C2)c1 1.14%, Fc1ccc2nc(CO[C@H]3CN(C4CCOCC4)C[C@H]3F)[nH]c2c1 3.56% [at 57.5 µM], O=C(c1ccccc1)N1CCC2(CC(Cc3ccccc3)=NO2)C1 (stereo unspecified) 9.1% [at 57.5 µM], CCc1nc2c(c(-c3ccc(O)cc3)n1)CN(Cc1ccc(NC(C)=O)cc1)CC2 13.5%, Cc1ncnc(N2CCN(C(=O)C3CCN(C(=O)C4CC4)CC3)CC2)c1C 7.66%, O=C(CC1CCOCC1)Nc1ccc(N2CCOCC2)cc1 -5.65%, CCNc1ncc(C(=O)N[C@H](C2CCNCC2)C2CC(O)C2)cn1 (stereo partly specified) 21.5%, CCOC(=O)C1(Cc2ccccc2F)CCCN(C(=O)c2ccc3c(c2)OCCO3)C1 (stereo unspecified) -0.209%, O=C(NC1CC(c2nnc(CO)n2C2CC2)C1)c1ccc2c(c1)CCO2 (stereo unspecified) -1.33%, Nc1nc(CCCNC(=O)C2CC(=O)N(Cc3ccccn3)C2)cs1 (stereo unspecified) 5.55%, Fc1ccc(-c2cccc(CN3CC4CCC(C3)N4c3ccc(C(F)(F)F)cc3)c2)c(F)c1 5.91%, CC(=O)Nc1cccc(-c2ncc3c(n2)OCCN(CC2CC2)C3=O)c1 23.9% [at 57.5 µM], CN(C)CC1(O)CCN(C(=O)Cn2cc(C(=O)C3CC3)c3ccccc32)C1 (stereo unspecified) 69.4%, Nc1ncccc1CNC(=O)[C@H]1CCC[C@H](O)C1 16.9%, COc1ccc(-c2cc(-c3ccncc3)cn3cncc23)cc1 2.77% [at 57.5 µM], O=C1NCCOCCCN(S(=O)(=O)c2ccccc2)[C@H]2CCCC[C@@H]12 77.7%, Cc1cc(C(=O)N2CC(N(C(=O)NC(C)C)C3CCOCC3)C2)nn1C -2.63%, Cc1[nH]c2ccccc2c1CC(=O)NCc1ccccc1-n1cncn1 7.08%, COC(=O)N1CCN(Cc2cc(=O)c3cc(F)ccc3[nH]2)CC1 14%, CCCN(C)C(=O)c1c(-c2ccc(F)cc2)noc1[C@H](C)O -10.9% [at 57.5 µM], O=C(NCc1nc(-c2ncccn2)no1)C1CC2(CCNCC2)CN1 (stereo unspecified) -0.57%, CC(C)N1CC[C@@H]2[C@H]1C(=O)NC[C@H](CCC(=O)NCc1ccc(F)cc1)N2C 28% [at 57.5 µM], Cc1cccc(O[C@H]2COCCN(c3nc4ccccc4o3)C2)n1 14.5% [at 57.5 µM], COc1ccc(NC(=O)C2CCN(C(=O)c3ncn4c3COC(c3ccccc3)C4)CC2)cc1Cl (stereo unspecified) 24.2%, CC1(NC(=O)C2CC2)CN(Cc2nc(-c3ccccc3OCc3ccccc3)cs2)C1 3.21% [at 57.5 µM], N#Cc1ccccc1-c1cc2c(ccn2Cc2ccncc2)c(N2CCOCC2)n1 0.932% [at 57.5 µM], COc1cc(CC2(CCC(=O)N3CCC(Oc4cccc(F)c4)CC3)CCC(=O)N2)ccc1F (stereo unspecified) 9.28%, CN1CCN([C@H]2[C@@H]3OC[C@@H](O3)[C@@H](NCc3ccc(-c4ccccc4)cc3)[C@@H]2O)CC1 0.426% [at 57.5 µM], CC(C)(C)c1nc(C(=O)NCc2cccnc2)n2ccccc12 21.7%, CN1CCN(C(=O)c2cncc(N[C@H]3C[C@@H]4OCC[C@H]34)n2)CC1 3.03%, COc1ccc(C(=O)N2CCC3(CCC3OC)CC2)cn1 (stereo unspecified) 2.44%, CCC1(N2CCN(S(=O)(=O)c3cccs3)CC2)CCN(S(C)(=O)=O)C1 (stereo unspecified) 0.936%, Cn1cc(CN[C@H]2C[C@H]3C(=O)NC[C@@H](CCC(=O)NCc4ccccc4)N3C2)c2ccccc21 1.89%, CCc1nc(-c2c3n(c(=O)n(CC(=O)OC)c2=O)CCCC3)no1 0.26%, O=C(c1n[nH]c2ccccc12)N1CC2CC(C1)[C@H]1CCCC(=O)N1C2 (stereo partly specified) 17%, COCc1nnc2n1CCC(NC(=O)Cn1nc(C(F)(F)F)cc1C)CC2 (stereo unspecified) -0.452%, Cc1ccc(C(C(=O)O)N2CCC(C(=O)N3CCCC3)CC2)c(C)c1 (stereo unspecified) -7.75%, O=C(NCCCn1ccnn1)c1cccc(S(=O)(=O)N2CCOCC2)c1 12.3%, CC(=O)N1CCC(N2CC[C@H](c3nc4ccccc4s3)C2)CC1 60.4% [at 57.5 µM], N[C@H]1CN(C(=O)c2cccc(-n3cnnc3)c2)C[C@@H]1c1ccccc1 -3.3%, COCC1CN(Cc2c(C)n[nH]c2C)CC12CCNCC2 (stereo unspecified) -1.59%, COc1ccc(Cn2c3c(c(=O)n2Cc2ccccc2)CCN(C(=O)CCc2cccnc2)C3)cc1 -1.23%, CCn1c(C(=O)OC)c(NC(C)=O)c2cc(NC(C)Cc3ccccc3OC)cnc21 (stereo unspecified) -0.817%, COc1cccc(CN2CC(Oc3ccccc3C(=O)NC3CC3)C2)c1 47%, CN(Cc1cc(C[C@@H]2C[C@H](NC(=O)C(C)(C)C)C2(C)C)no1)c1ccccc1 -0.493% [at 57.5 µM], Cc1cc2nc3n(c(=O)c2n1CC(=O)NC1CCCCC1)CCCCC3 6.24%, COCCN1CCCCCC(O)c2cc(C(=O)NCc3ccc(F)cc3)ccc21 (stereo unspecified) -7.68%, O=C(CCn1ccn2nc3c(c2c1=O)CCCC3)N1CCSCC1 5.47%, CCN(C1CCOCC1)C1CN(C(=O)c2ccccn2)C1 5.74%, CN1CC[C@H]2CN(C(=O)c3scc4c3OCCO4)C[C@@]2(C(=O)O)C1 41.3%, Cc1cc(C(=O)N2CC[C@H](NS(=O)(=O)c3cn(C)cn3)C[C@H]2C(=O)N[C@H](Cc2c[nH]c3ccccc23)C(N)=O)n(C)n1 4.3%, Cc1cccc(C(=O)N2CCCCCCN(C)C(=O)[C@@H]3CCC[C@@H]32)c1 16.9%, CCN(CC)C(=O)[C@@H]1C[C@@H](NC(=O)c2ccn(CC)c(=O)c2)CN1C(C)=O 25%, COC[C@@H]1CN(C(=O)Cc2c(C)noc2C)C[C@H]1c1ccccn1 -1.66%, O=C(NC1CCN(c2ccnc3ccnn23)C1)c1cc(F)ccc1Br (stereo unspecified) 5.28%, COCC(=O)N[C@H]1C[C@@H](CO)N(Cc2scnc2C)C1 1.25%, COc1ccc2cc(C3CN(C(=O)CNC(=O)C(C)C)CCO3)ccc2c1 (stereo unspecified) -1.68%, COc1ccc(C(=O)Nc2ccc3c(c2)CN(CCc2ccccc2)C(=O)C(C)O3)cc1OC (stereo unspecified) 22.1%, COc1ccc(-c2cn(C)c(=O)n3cc(CN4CCNC(=O)C4)nc23)cn1 -6.58% [at 57.5 µM], CCCC(C)N1CC2(CCN(C(=O)c3cnn4c3CCCC4)CC2)OC1=O (stereo unspecified) 2.01%, CCCN1CC2(CCN(Cc3nc(CCOC)no3)CC2)CC1C(=O)O (stereo unspecified) 11.1%, O=C(Cc1ccsc1)Nc1ccc2c(N3CCCC3)ncnc2c1 1.1%, CN(C)Cc1nnc(C2CC(NC(=O)Cc3noc4ccccc34)C2)n1C (stereo unspecified) 3.59%, O=C1NC2(CCN(Cc3ccccc3C(F)(F)F)C2)COc2ccccc21 (stereo unspecified) 13.6%, CN(C)C[C@@H]1CN(Cc2ccncc2)C[C@H]1NC(=O)Cc1ccsc1 -3%, COCc1ncc(C)n1C1CCCN(C(=O)CCCc2ccccc2)C1 (stereo unspecified) -0.663%, O=C(CC1CCCC1)N1CCCC(c2nn[nH]n2)C1 (stereo unspecified) -0.11%, O=C1c2ccccc2CN1C1CCN(Cc2cccc3ccccc23)CC1 -1.67%, COc1ccc(-c2ccccc2NC(=O)C2CCCN(CC=C(C)C)C2)cc1 (stereo unspecified) 3.28%, O=C1NCCOCCN(S(=O)(=O)c2ccc3c(c2)CCC3)[C@@H]2CCCC[C@H]12 18.1%, CC(=O)c1cc(C(=O)NCc2c(C)ncc3c2CCNC3)[nH]n1 1.33%, COc1ccc(C(=O)N2CCC([C@@H]3CNC[C@H]3CO)CC2)cc1 -3.89%, CNC(=O)[C@@H](C1CC1)N1CCC[C@H]1C(=O)NCc1cccnc1 24.8% [at 57.5 µM], COC(=O)NCC(=O)N1CC[C@@H]2[C@@H](CCC(=O)N2CCc2ccccc2)C1 -4.62%, CCn1c(CN2CCN(c3nc4ccccc4s3)CC2)nnc1C1CC(N)C1 (stereo unspecified) -5.98%, CCn1cc(S(=O)(=O)NCC2Cn3cccc3C(=O)N2C)cn1 (stereo unspecified) -1.08%, COc1ccc(CN2CCCC3(Cc4ccccc4CNC3=O)C2)c(OC)n1 (stereo unspecified) 11.1%, Cc1cc(C)n(CCc2c(-c3ccccc3)ncn2C(C)CCCC(C)(C)O)n1 (stereo unspecified) -2.56%, CCc1nc(-c2c3n(c(=O)n(CC(=O)NC4CCCC4)c2=O)CCCCC3)no1 -0.651%, CC(C)Cc1cc(CN2CCC(CO)(CN3CCCC3)CC2)[nH]n1 6.63%, OC1(CN2CCC(c3nc(-c4ccccc4)no3)CC2)CNCCOC1 (stereo unspecified) 1.84%, CCN1CC2(CCN(Cc3nc(COC)no3)CC2)CC(c2ccccc2)C1=O (stereo unspecified) 16.1%, Cc1noc(C)c1CCCNC(=O)c1ccc(NC[C@H]2C[C@H]3C=C[C@H]2C32CC2)nc1 16.1%, CN(C)c1cccc(C(=O)NC2CCN(c3cc(-c4cccs4)[nH]n3)C2)c1 (stereo unspecified) -5.08%, COc1ccccc1-c1ccc(CN2CCCC(c3nc4ccc(C)cc4c(=O)[nH]3)C2)cc1 (stereo unspecified) 2.11%, C[S+](=O)([O-])N1CCC(Cn2ccc3c(N4CCOCC4)nc(-c4cccc5[nH]ncc45)cc32)CC1 33.7%, O=C(c1ccccn1)N1CCCC2(CNc3ccccc3[S+](=O)([O-])N2)C1 (stereo unspecified) 27.6%, CN1CCCC(CN(C)C(=O)c2cc(-c3cnn(CCO)c3)nc3ccccc23)C1 (stereo unspecified) 0.511%, Cc1cnc(C2CC2)n1C1CCCN(C(=O)c2ccoc2)C1 (stereo unspecified) 1.2%, COc1ccc(C(=O)N2CCC3(CC2)OCC(C(=O)NC2CC2)N3C(=O)c2cccc(C)c2)cc1 (stereo unspecified) 15.3%, Cc1ccsc1CN1CCc2nc(N3CCOCC3)[nH]c(=O)c2CC1 5.27%, O=C1NC2(CCCN(Cc3cncs3)C2)COc2ccccc21 (stereo unspecified) -0.209%, CCS(=O)(=O)Nc1ccc(C)n(CC(=O)NC2CCCCC2)c1=O 7.41%
